Some test systems named below: TBK1; TEC; TESK1; TGFBR1; TGFBR2; TIE1; TLK1; TLK2; TNIK.
What all share (conditions): Compound Concentration (nM):1000
In a further assay the test system is T1, TIE2.
T1 construct: gene TEK
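Also: KINOMEscan scanMAX binding as percent activity remaining versus control; lower means stronger binding.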

Regarding `Cl.O=C(Nc1ccc(Oc2ccc3[nH]c(NC(=O)c4ccccc4)nc3c2)cc1)Nc1cc(C(F)(F)F)ccc1F` [GW709042A], the “Percent Control” value with TBK1 was 88%; in the assay with TEC, 100%; in the assay on TESK1 it was 96%; in the assay with TGFBR1, 100%; in the assay on TGFBR2, 100%; in the assay on TIE1 it was 2.3%. Also, the “Percent Control” value in the assay on TIE2 is 7.5%; in the assay with TLK1, 100%; with TLK2, 86%; with TNIK, 100%.
Regarding `COc1cc(/C=N/Nc2ncnc3[nH]ncc23)ccc1O` [GW578748X], the “Percent Control” value in the assay on TBK1 was 50%; in the assay on TEC, 100%; in the assay with TESK1 it was 94%; in the assay on TGFBR1, 100%; in the assay on TGFBR2, 87%; with TIE1 it was 100%. Besides, the “Percent Control” value in the assay on TIE2 was 100%; in the assay on TLK1, 86%; in the assay with TLK2, 76%; with TNIK, 94%.
In the case of `NS(=O)(=O)c1ccc(N/N=C2\C(=O)Nc3ccc(C(=O)NCCc4c[nH]cn4)cc32)cc1` [GW300660X], the “Percent Control” value is 72% with TBK1; 100% with TEC; 100% with TESK1; 100% with TGFBR1; 100% with TGFBR2; 100% in the assay on TIE1. Moreover, the “Percent Control” value with TIE2, in the assay with TLK1, in the assay on TLK2 and in the assay on TNIK was 100% in each case.
With `Cc1cc(O)cc(C)c1/C=C/c1cncc(C(N)=O)c1` [GW435821X], the “Percent Control” value in the assay with TBK1 was 100%; with TEC, 100%; in the assay with TESK1 it was 100%; with TGFBR1, 84%; in the assay on TGFBR2 it was 81%; with TIE1, 100%. For the same molecule, the “Percent Control” value in the assay with TIE2, in the assay with TLK1, with TLK2 and in the assay with TNIK was 100% in each case.
Take `COc1cc(C)c(N(C)C(=O)CN(C)C)cc1Nc1nc(Nc2cccc(F)c2C(N)=O)c2cc[nH]c2n1` [GSK2219385]: the “Percent Control” value was 69% in the assay with TBK1; 100% in the assay with TEC; 92% in the assay on TESK1; 100% in the assay on TGFBR1; 100% with TGFBR2; 82% in the assay with TIE1. The “Percent Control” value in the assay with TIE2 is 100%; in the assay on TLK1, 85%; with TLK2, 100%; in the assay with TNIK, 98%.
In the case of `CN(C)CCNC(=O)Nc1ccc(N(C)c2ccnc(Nc3ccc(CS(C)(=O)=O)cc3)n2)cc1.Cl` [GW830900A], the “Percent Control” value with TBK1 is 98%; with TEC, 82%; with TESK1, 100%; in the assay on TGFBR1, 100%; in the assay on TGFBR2, 75%; in the assay with TIE1, 72%. The “Percent Control” value was 100% in the assay with TIE2, 89% in the assay with TLK1, 100% in the assay with TLK2 and 49% in the assay with TNIK.
Turning to `CCc1ccc(Oc2nccc(-c3c(-c4ccc(F)cc4)ncn3C3CCNCC3)n2)cc1` [SB-242719], the “Percent Control” value was 65% in the assay with TBK1; 100% in the assay on TEC; 99% in the assay with TESK1; 96% in the assay on TGFBR1; 100% in the assay with TGFBR2; 100% in the assay with TIE1. Further, the “Percent Control” value with TIE2 was 100%; with TLK1, 91%; in the assay with TLK2 it was 100%; in the assay with TNIK it was 66%.
With `COc1ccc2[nH]c3c4[nH]c5ccc(OC)cc5c4c4c(c3c2c1)C(=O)NC4=O` [GW296115X], the “Percent Control” value is 59% in the assay with TBK1; 88% in the assay on TEC; 90% in the assay with TESK1; 100% with TGFBR1; 100% in the assay on TGFBR2; 100% in the assay with TIE1. The “Percent Control” value in the assay with TIE2 is 100%; in the assay with TLK1, 100%; in the assay with TLK2, 95%; in the assay with TNIK, 3%.
As for `O=C1Nc2ccc(C(=O)c3ccco3)cc2C1=Cc1cc(Cl)c(O)c(Cl)c1` [GW406108X], the “Percent Control” value with TBK1 was 40%; with TEC, 100%; in the assay with TESK1, 100%; in the assay on TGFBR1 it was 99%; in the assay on TGFBR2, 58%; in the assay on TIE1 it was 100%. The “Percent Control” value in the assay with TIE2 was 100%; with TLK1, 94%; in the assay on TLK2, 97%; with TNIK it was 24%.
As for `CN1CCN(C(=O)c2ccc(NC(=O)Nc3ccc(N(C)c4ccnc(Nc5ccc(CS(C)(=O)=O)cc5)n4)cc3)cc2)CC1.Cl` [GW830263A], the “Percent Control” value in the assay with TBK1 is 55%; with TEC, 100%; in the assay on TESK1, 100%; in the assay on TGFBR1 it was 88%; in the assay on TGFBR2, 26%; with TIE1, 8.3%. For the same molecule, the “Percent Control” value in the assay on TIE2 is 41%; in the assay with TLK1, 86%; in the assay with TLK2 it was 100%; with TNIK, 23%.
As to `NS(=O)(=O)c1ccc(N/N=C2\C(=O)Nc3ccc(C(=O)NCc4ccncc4)cc32)cc1` [GW300657X], the “Percent Control” value with TBK1 is 33%; in the assay on TEC, 100%; in the assay with TESK1 it was 100%; in the assay on TGFBR1, 100%; in the assay with TGFBR2, 100%; in the assay on TIE1, 85%. In addition, the “Percent Control” value with TIE2 is 100%; with TLK1, 71%; in the assay on TLK2 it was 75%; in the assay on TNIK it was 82%.
Consider `CN(C)c1cc2c(Nc3ccc4c(cnn4Cc4ccccc4)c3)ncnc2cn1` [GW282974X], for which the “Percent Control” value in the assay with TBK1 is 55%; in the assay on TEC it was 84%; with TESK1, 87%; in the assay with TGFBR1, 100%; with TGFBR2 it was 100%; in the assay on TIE1, 100%. Further, the “Percent Control” value is 100% with TIE2, 78% in the assay on TLK1, 80% with TLK2 and 100% with TNIK.
Regarding `Cl.O=C(Nc1ccc(Oc2ccc3[nH]c(NC(=O)c4ccco4)nc3c2)cc1)Nc1cc(C(F)(F)F)ccc1F` [GW683134A], the “Percent Control” value was 100% with TBK1; 100% with TEC; 71% in the assay with TESK1; 91% in the assay on TGFBR1; 89% with TGFBR2; 1.1% in the assay on TIE1. The “Percent Control” value in the assay with TIE2 is 1.9%; in the assay with TLK1, 100%; in the assay with TLK2, 77%; in the assay with TNIK, 100%.
Turning to `COc1cccc(-c2c[nH]c3c(N/N=C/c4ccncc4)ncnc23)c1` [GW814408X], the “Percent Control” value in the assay with TBK1 was 71%; in the assay on TEC, 90%; with TESK1, 97%; with TGFBR1, 55%; with TGFBR2, 100%; in the assay with TIE1, 96%. Moreover, the “Percent Control” value in the assay on TIE2 was 100%; in the assay with TLK1, 84%; in the assay on TLK2, 100%; in the assay with TNIK it was 51%.
Consider `Cl.c1ccc(Cc2nc3ccc(Nc4ncnc5ccccc45)cc3[nH]2)cc1` [GR269666A], for which the “Percent Control” value with TBK1, in the assay with TEC, with TESK1, in the assay on TGFBR1, in the assay with TGFBR2 and with TIE1 was 100% throughout. Besides, the “Percent Control” value with TIE2, in the assay with TLK1, in the assay on TLK2 and with TNIK was 100% in each case.
With `NS(=O)(=O)c1ccc(N/N=C2\C(=O)Nc3ccc(-c4cnco4)cc32)cc1` [GW276655], the “Percent Control” value is 63% in the assay with TBK1; 100% with TEC; 77% in the assay with TESK1; 100% in the assay with TGFBR1; 100% in the assay on TGFBR2; 73% with TIE1. The “Percent Control” value in the assay with TIE2 was 100%; with TLK1, 96%; with TLK2, 66%; in the assay on TNIK, 26%.
Turning to `CCn1c(-c2nonc2N)nc2c(C#CC(C)(C)O)nc(OCCNC)cc21.Cl` [GSK949675], the “Percent Control” value in the assay on TBK1 was 95%; with TEC, 100%; in the assay with TESK1, 100%; in the assay on TGFBR1, 100%; with TGFBR2 it was 100%; in the assay with TIE1, 100%. The “Percent Control” value in the assay on TIE2 was 96%; with TLK1, 100%; in the assay with TLK2, 100%; with TNIK it was 100%.
`COc1ccc(COc2ccc(Cc3cnc(N)nc3N)cc2OC)cc1` [GW632580X]: the “Percent Control” value in the assay on TBK1 is 99%; in the assay on TEC it was 100%; in the assay with TESK1, 99%; in the assay with TGFBR1 it was 100%; with TGFBR2 it was 100%; in the assay on TIE1 it was 100%. Besides, the “Percent Control” value was 100% in the assay with TIE2, 92% in the assay on TLK1, 100% in the assay with TLK2 and 100% in the assay with TNIK.
For `COc1ccc2cc(-c3c(-c4ccncc4)nc(-c4ccc(S(C)(=O)=O)cc4C)n3C)ccc2c1` [SB-633825], the “Percent Control” value in the assay with TBK1 is 65%; in the assay on TEC, 66%; in the assay on TESK1, 91%; with TGFBR1 it was 9.7%; with TGFBR2 it was 86%; with TIE1, 3.8%. The “Percent Control” value in the assay with TIE2 is 2.4%; with TLK1, 94%; in the assay with TLK2 it was 100%; with TNIK, 54%.
As for `COc1cc(N2CCN(C(C)C)CC2)ccc1Nc1nc(Nc2ccc(F)cc2C(=O)NC[C@@H](O)CO)c2cc[nH]c2n1` [GSK1392956A], the “Percent Control” value in the assay on TBK1 was 100%; in the assay on TEC, 100%; with TESK1, 92%; in the assay with TGFBR1, 100%; in the assay on TGFBR2, 100%; in the assay on TIE1, 100%. The “Percent Control” value was 100% with TIE2, 83% in the assay on TLK1, 92% in the assay with TLK2 and 72% in the assay on TNIK.
